# A selection: hits, their analogues and other compounds. The true share with any hit is near 4%.
# TRHR ag: activates the human TRH receptor | P34981 | TRHR cells, calcium flux fluo-8, FDSS agonist mode | activation, % at 2 µM | 360,000 tested, 0.18% active | AID 493084; also: 0% is about no effect
#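 Fluo-8-loaded TRHR cells; 10 s baseline, compound added, kinetic Ca2+ fluorescence read 1/s, agonist mode.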
# D1 potentiator: human D1 dopamine receptor positive modulation; 360,000 tested, 0.036% active; HEK293 TREx D1 cells, calcium flux, dopamine EC20 potentiation; AID 504651; potentiation, % at 10 µM; P21728; in the data active = potentiation above about 30%; also: 0% is about no effect
# Target sequence (P21728 whole entry, looked up): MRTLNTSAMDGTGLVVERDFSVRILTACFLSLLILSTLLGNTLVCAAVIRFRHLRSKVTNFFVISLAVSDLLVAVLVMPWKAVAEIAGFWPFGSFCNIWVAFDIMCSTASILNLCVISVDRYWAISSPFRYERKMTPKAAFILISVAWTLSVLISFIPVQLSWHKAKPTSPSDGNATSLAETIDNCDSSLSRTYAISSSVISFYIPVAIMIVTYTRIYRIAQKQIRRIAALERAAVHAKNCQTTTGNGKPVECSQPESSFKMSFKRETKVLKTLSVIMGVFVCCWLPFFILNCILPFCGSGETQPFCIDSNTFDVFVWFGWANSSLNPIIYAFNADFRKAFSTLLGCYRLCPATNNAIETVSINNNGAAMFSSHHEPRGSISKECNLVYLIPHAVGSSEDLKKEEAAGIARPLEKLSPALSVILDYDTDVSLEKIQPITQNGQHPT
# D1 antag: blocks dopamine activation of the human D1 receptor; P21728; HEK293 TREx D1 cells, calcium flux, dopamine EC80; active compounds read low; activity change, negative = inhibition, % at 10 µM; 360,000 tested, 3.2% active; in the data active = activity change below about -30%; also: % is scaled to controls: 0 for no effect and ±100 for the full control effect
#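 HEK293 T-REx cells expressing inducible, force-coupled D1 receptor; no-wash Ca dye, 30–90 min RT. Cmpd → 180 s read at 1 Hz → EC80 DA → 180 s read.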
# TRHR enhancer: TRH receptor (human) allosteric enhancement | P34981 | TRHR cells, fluo-8 calcium fluorescence, EC20 TRH enhancement | enhancement, % at 2 µM | 360,000 tested, 0.66% active | AID 493056; in the data active = enhancement above about 30%; also: 0% is about no effect
#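 TRHR-expressing cells loaded with fluo-8 calcium dye were read kinetically (ex 480/em 530) during compound addition, then stimulated with an EC20 of TRH (10 nM final). Enhancement of the Gq-mediated intracellular calcium response was scored.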
# GRP78 ERSR act: induces the endoplasmic reticulum stress response in human glioma cells | U87-MG GRP78 promoter luciferase reporter, 16 h | Potency, µM, without a hit: top-dose activation, usual class: activators | 420,000 tested, 0.02% active | AID 602332; active = well fitted activation curve with a large enough effect; inconclusive = small, poorly fitted or top-dose-only effect; inactive = no such curve, though single readings can be large or run the other way; also: potency is read from the fitted curve at half-maximal effect; series mostly up to about 76 µM; % of control where 0% means no effect; nearly all actives have a fitted effect of over 35% in size
#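 Stably transfected U87-MG glioma cells carrying a GRP78-based luciferase sensor; 16 h compound incubation. Luminescence end-point read 10 min after Bright-Glo addition at room temperature.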
# D1 agonist: activates the human D1 dopamine receptor | HEK293 T-REx D1 cells, calcium flux, agonist mode | P21728 | activation, % at 2 µM | 360,000 tested, 1% active; also: 0% is about no effect
#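 Agonism was scored from calcium flux recorded over 180 s (1 read/s) after pintool compound addition, following a 10-cycle baseline. Cells were inducible force-coupled HEK293 TREx D1, plated overnight at 30 C and loaded with no-wash calcium dye.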
# * = called active by the depositor; ? = inconclusive; nt = no result shown. Rule as the data show it, unless noted: active = activation above about 30%; inactive = the rest.
SMILES,TRHR ag,D1 potentiator,D1 antag,TRHR enhancer,GRP78 ERSR act,D1 agonist
CNC(=O)c1ccc(OC2CSC2)cc1,-0.3,-6.2,-49.3*,-3.4,-2.2%,1.7
O=S(=O)(O)c1nnc2sc3ccccc3n12,0.5,-1.7,-35.6*,-4.8,-4.1%,2.3
COc1ccc(C(=O)CCN(C)C)c2ccccc12,nt,nt,nt,nt,-11.5%,nt
COc1ccccc1NC(=O)Nc1cc(NC(=O)Nc2ccccc2OC)c(C)nc1C,0.3,-7.7,-92.9*,-0.1,11.0%,1.5
COc1ccccc1C(=O)Nc1c(C(=O)N2CCN(c3ccc(F)cc3)CC2)oc2ccccc12,0.3,-2.9,12.5,12.7,-4.2%,1.9
COc1ccc(NC(=O)c2cccc(S(=O)(=O)N3CCc4ccccc43)c2)cn1,-0.3,0.5,-30.6*,-8.6,-4.2%,11.5
Cc1cc(SCNC(=O)c2ccccc2)nc(C(C)C)n1,0.4,-3.0,0.4,3.5,0.2%,3.1
COc1ccc(CCNc2ncnc3c2oc2ccccc23)cc1OC,-0.7,-14.6,-69.1*,-23.3,-0.9%,13.4
COCC(C)n1c(SCC(=O)NNC(=O)c2ccc(F)cc2)nc2ccccc2c1=O (configuration not stated),0.0,-4.9,-3.9,3.7,-2.9%,0.9
Cc1[nH]c2ccccc2c1/C=N/NC(=O)c1ccccc1,-2.1,0.8,-0.9,-10.6,-1.4%,0.7
O=[N+]([O-])c1ccc(N/N=C/c2c[nH]c3ccccc23)cc1,32.4*,-11.0,-27.6,-2.6,6.1%,81.0*
O=C(c1ccccc1)N1CCN(CC#Cc2ccccc2)CC1,0.5,-2.7,0.2,0.0,0.4%,-1.1
CCOc1ccc(C(=O)/C=C/c2ccc(SC)cc2)cc1,-0.9,-0.3,-30.2*,-2.4,-4.7%,18.4
COC(=O)C1=C(C)N(Cc2ccccc2)C(=NCCc2ccccn2)N[C@H]1c1cccc(C(F)(F)F)c1,8.1,-4.9,-15.5,-9.6,-8.6%,34.3*
O=C(c1ccc(Cl)cc1)N1CCCOC1,0.2,-3.4,8.1,-4.6,-4.2%,4.3
CC(C)CC(NC(=O)CN)C(=O)NC(Cc1ccccc1)C(=O)O (configuration not stated),nt,nt,nt,nt,-5.5%,nt
NC(=O)[C@@H]1CCCNc2c(I)cc([N+](=O)[O-])cc2C(=O)N[C@@H](CCCN=C(N)N)C(=O)N[C@@H](CCCN=C(N)N)C(=O)N1,0.0,-4.4,-38.7*,10.3,nt,-0.3
Cc1ccc(-c2nnc(Nc3ccc4c(c3)OCO4)c3ccccc23)cc1S(=O)(=O)NCCO,0.1,-6.0,-33.6*,15.8,8.3%,0.7
COc1ccc(-c2nnc(SCC(=O)Nc3cccc(F)c3)s2)cc1,0.4,-0.3,7.1,-5.8,1.6%,1.3
Cc1cc2nc3c(=O)n(C)c(=O)n(C)c3nc2cc1N=CN(C)C,18.5,-0.1,-12.2,3.1,-4.0%,46.3*
CN(C)S(=O)(=O)c1cccc(NC(=O)COC(=O)CCOc2ccccc2)c1,-0.4,-5.4,-10.1,32.5*,0.9%,7.7
O=C(NCC1CCCO1)c1ccc(OC2CCN(C(=O)C3CC3)CC2)cc1 (configuration not stated),0.0,2.7,-34.0*,5.0,-0.8%,0.1
CC(=O)c1c(O)cc(O)cc1CC(=O)O,0.1,-3.5,-57.6*,4.6,-1.8%,1.5
CC(C)=CCC/C(C)=C/CC/C(C)=N/O,-1.2,-4.1,-31.5*,-5.9,-1.8%,2.5
O=S(=O)(c1ccc2c(c1)OCCO2)N1CCN(S(=O)(=O)c2ccc3c(c2)OCCO3)CC1,0.5,6.8,-5.1,-3.0,nt,1.3
Fc1ccc(NC(=S)N2N=CCC2c2ccccc2)cc1 (configuration not stated),-0.7,-4.2,-2.3,6.1,13.8%,77.2*
Cc1sc2ncnc(N3CCN(S(=O)(=O)c4ccccc4)CC3)c2c1C,-0.1,-8.8,-7.4,2.0,-4.6%,2.7
O=C(NN(C(=O)C1CC1)c1nc2ccccc2s1)C1CC1,0.1,-3.5,-7.0,1.2,4.7%,4.1
